The sequences below were run against AATK (assay: pooled miR-30 sensor sort-seq; sequence = guide strand). Details: shRNA.
Also: reference of the scale not given here.

Sequence	sensor-assay potency score (higher = more potent)
TAGCTCATCCTCGCCAGTCAGC	-1.1
TTGATGGCAGACACCTCGCCAC	-0.828
TCGGTAGGGATTCTTCTCGTTG	-0.77
TTGCGTTCCAGGTCCTCGCAGA	-0.188
TAGTCCTCTCTGTACTTGCAGT	-1.18
TTGTACTCAAAATTGAGGCCTC	0.126
TTCTGATCTCAGCGGAACCGGG	-1.21
ATAGTCACCAATCTTCACCGTC	0.047
AACTGCATCACCTCGTACCAGC	-1.29

What follows are sequences tested against ABCA10 in the same assay as above. Details: shRNA.

Sequence	sensor-assay potency score (higher = more potent)
TTGAACATCTTCATCTTCTTCT	1.07
TATTCTTTTATAACATTTCTGA	0.0597
TTTATCATCAACATTTCCCAGC	-0.195
TTCTTTTATAACATTTCTGATT	-1.16
TATCACTAAATATAACTCCCAC	-0.516
TTTATTTTAGCAAATACCCTGA	-0.0638
TTCATTTATTCTATTGTCCAGA	-0.279
TTAGACAGAAATACTTTCCTAT	0.661
TTATTAACGATTAACAGGCTGG	-0.301
TTCTTCTTCGGGCTCTTCCGGA	-0.863
TTATTTTTTCTCCACTTGCGAA	-1.28

The sequences below were run against ABCB11 in the same assay as above. Details: shRNA.

Sequence	sensor-assay potency score (higher = more potent)
TTGACTATCATCCCGATCTGAG	-0.211
TAGAGTGAAGTAAACACCTTTC	-0.144
TAGCTTTTGCATAACTTGGGGT	0.0681
TTGCACTCAGTACAACTGCAGA	-1.15
TAGACTTATGATCTACAACAGC	-1.33
TTAGCTTTTGCATAACTTGGGG	-0.00733
TTCTTGTAACTCAACGTCGTAG	-0.168
TTTGCTGTCATGACCATCTATC	-0.277
TAACCATCTTCTGACATGCAGT	-1.16
TACAACTGCAGAGATCACCCTG	0.317
TTCTTCTCATCTTGTAACCTTG	-0.836

What follows are sequences tested against ABCD4 in the same assay as above. Details: shRNA.

Sequence	sensor-assay potency score (higher = more potent)
TCTCATCATCGGCAGAACCTGA	-0.963
ATGAGCTGGGTGAAGCAGCTGA	-0.109
ATCTGCATGTGCTTGAACCTAA	-0.448
TCGATCTTCGCTGTCAGTCCTC	-0.221
TAGTCAAAGGTGTTGATGCCGA	-0.776
TTCGCTGTCAGTCCTCCTGGTC	-0.858
ATCGGCAGAACCTGAGTCGGGG	-0.759
TTACAGATCTCACACTTCCAGA	-0.864
ATACCAGTTCCAGTCCACCTGC	-0.984
